Assay results published in PubChem BioAssay (Tox21).
Inconclusive results are not listed. Active and inactive are the calls of the source. Calls follow the shape of the dose curve; as a rule, active = well fitted curve in the direction sought with a large enough effect in the repeat runs; inconclusive = weak or mixed curves; inactive = no such curve, though single readings can be large; an effect the other way counts as inactive or inconclusive.

Experiments:
[1] = A CellTox Green Cytotoxicity Assay to monitor cytotoxicity in HEK293 cells - 40 hour (AID 1224871); also: nearly all actives have a fitted effect of over 45% in size
Procedure, shortened: (§1)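 Tox21 screen in HEK293: membrane-impermeant cyanine dye fluoresces on binding dead-cell DNA; compound pinned 5 h post-seeding, plates held at 37 C, signal read repeatedly through 40 h.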

[2] = qHTS RealTime-Glo MT Cell Viability Assay in HEK293 cells - 16 hour (AID 1224872); also: top concentration of the series differs between compounds; nearly all actives have a fitted effect of over 50% in size
Procedure, shortened: (§2)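 Viability tracked continuously by luminescence as live cells reduce a prosubstrate for NanoLuc; HEK293 cells preincubated 5 h, compound-treated at 37 C, and read at 0, 8, 16, 24, 32 and 40 h.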

[3] = qHTS RealTime-Glo MT Cell Viability Assay in HepG2 cells - 8 hour (AID 1224873); also: nearly all actives have a fitted effect of over 55% in size
Procedure, shortened: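 HepG2 cells mixed with RealTime-Glo MT reagents (NanoLuc plus cell-permeant prosubstrate) were seeded at 600 cells/well, incubated 5 h at 37 C/5% CO2, then pinned with compounds in DMSO; nonlytic luminescence tracked viability during 40 h treatment.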

[4] = qHTS RealTime-Glo MT Cell Viability Assay in HEK293 cells - 40 hour (AID 1224874); settings: RealTime-Glo luminescence; max response: hits give low values; also: nearly all actives have a fitted effect of over 50% in size
Procedure, shortened: (§3)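 HEK293 + NanoLuc + prosubstrate, 600 cells/well; 5 h, 37 C/5% CO2; compound 23 nL in DMSO by pintool; 37 C; luminescence read at 0, 8, 16, 24, 32 and 40 h time points.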

[5] = A CellTox Green Cytotoxicity Assay to monitor cytotoxicity in HEK293 cells - 24 hour (AID 1224875); also: series mostly up to about 77 µM; nearly all actives have a fitted effect of over 45% in size
Procedure, shortened: as §1

[6] = A CellTox Green Cytotoxicity Assay to monitor cytotoxicity in HepG2 cells - 16 hour (AID 1224876); also: nearly all actives have a fitted effect of over 45% in size
Procedure, shortened: (§4)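 Measurements at 0, 8, 16, 24, 32 and 40 h of treatment captured CellTox Green fluorescence in HepG2 cells that had been co-plated with reagent and preincubated 5 h at 37 C/5% CO2.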

[7] = qHTS RealTime-Glo MT Cell Viability Assay in HepG2 cells - 32 hour (AID 1224877); also: nearly all actives have a fitted effect of over 55% in size
Procedure, shortened: (§5)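 Viability was tracked continuously by NanoLuc luminescence from prosubstrate reduced by living HepG2 cells, at successive time points over 40 h of compound exposure. Cells with reagent were preincubated 5 h at 37 °C before compound addition.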

[8] = A CellTox Green Cytotoxicity Assay to monitor cytotoxicity in HepG2 cells - 24 hour (AID 1224878); also: nearly all actives have a fitted effect of over 45% in size
Procedure, shortened: as §4

[9] = A CellTox Green Cytotoxicity Assay to monitor cytotoxicity in HepG2 cells - 40 hour (AID 1224879); also: nearly all actives have a fitted effect of over 40% in size
Procedure, shortened: as §4

[10] = qHTS RealTime-Glo MT Cell Viability Assay in HEK293 cells - 0 hour (AID 1224880)
Procedure, shortened: as §3

[11] = A CellTox Green Cytotoxicity Assay to monitor cytotoxicity in HEK293 cells - 32 hour (AID 1224881); also: nearly all actives have a fitted effect of over 40% in size
Procedure, shortened: as §1

[12] = A CellTox Green Cytotoxicity Assay to monitor cytotoxicity in HepG2 cells - 0 hour (AID 1224882); also: nearly all actives have a fitted effect of over 35% in size
Procedure, shortened: as §4

[13] = A CellTox Green Cytotoxicity Assay to monitor cytotoxicity in HepG2 cells - 32 hour (AID 1224883); also: nearly all actives have a fitted effect of over 50% in size
Procedure, shortened: as §4

[14] = A CellTox Green Cytotoxicity Assay to monitor cytotoxicity in HEK293 cells - 8 hour (AID 1224884); also: nearly all actives have a fitted effect of over 35% in size
Procedure, shortened: as §1

[15] = qHTS RealTime-Glo MT Cell Viability Assay in HepG2 cells - 16 hour (AID 1224885); also: nearly all actives have a fitted effect of over 50% in size
Procedure, shortened: as §5

[16] = qHTS RealTime-Glo MT Cell Viability Assay in HEK293 cells - 24 hour (AID 1224886)
Procedure, shortened: as §2

[17] = qHTS RealTime-Glo MT Cell Viability Assay in HEK293 cells - 8 hour (AID 1224887)
Procedure, shortened: as §3

[18] = A CellTox Green Cytotoxicity Assay to monitor cytotoxicity in HEK293 cells - 16 hour (AID 1224888); also: nearly all actives have a fitted effect of over 35% in size
Procedure, shortened: as §1

[19] = qHTS RealTime-Glo MT Cell Viability Assay in HepG2 cells - 0 hour (AID 1224889); also: nearly all actives have a fitted effect of over 50% in size
Procedure, shortened: as §5

[20] = A CellTox Green Cytotoxicity Assay to monitor cytotoxicity in HepG2 cells - 8 hour (AID 1224890); also: nearly all actives have a fitted effect of over 45% in size
Procedure, shortened: as §4
% is scaled to controls: 0 for no effect and ±100 for the full control effect.

O=C(O)CCSSCCC(=O)O
inactive: Potency [1] | Potency [2] | outcome [3] | max response [4] 7.07% | outcome [5] | outcome [6] | outcome [7] | outcome [8] | Potency [9] | Potency [10] | Potency [11] | outcome [12] | Potency [13] | Potency [14] | outcome [15] | Potency [16] | Potency [17] | outcome [18] | Potency [19] | outcome [20]

N#Cc1ccc(C(=O)O)cc1
inactive: Potency [1] | Potency [2] | outcome [3] | max response [4] 3.59% | outcome [5] | outcome [6] | outcome [7] | outcome [8] | Potency [9] | Potency [10] | Potency [11] | outcome [12] | Potency [13] | Potency [14] | outcome [15] | Potency [16] | Potency [17] | outcome [18] | Potency [19] | outcome [20]

CCN(C)C(=O)Oc1cccc([C@H](C)N(C)C)c1
inactive: Potency [1] | Potency [2] | outcome [3] | max response [4] 1.94% | outcome [5] | outcome [6] | outcome [7] | outcome [8] | Potency [9] | Potency [10] | Potency [11] | outcome [12] | Potency [13] | Potency [14] | outcome [15] | Potency [16] | Potency [17] | outcome [18] | Potency [19] | outcome [20]

CC(CN)CC(C)(C)CCN (stereo not given)
inactive: Potency [1] | Potency [2] | outcome [3] | max response [4] 6.3% | outcome [5] | outcome [6] | outcome [7] | outcome [8] | Potency [9] | Potency [10] | Potency [11] | outcome [12] | Potency [13] | Potency [14] | outcome [15] | Potency [16] | Potency [17] | outcome [18] | Potency [19] | outcome [20]

O=C(OCc1ccccc1)C(=O)OCc1ccccc1
inactive: Potency [1] | Potency [2] | outcome [3] | max response [4] 1.62% | outcome [5] | outcome [6] | outcome [7] | outcome [8] | Potency [9] | Potency [10] | Potency [11] | outcome [12] | Potency [13] | Potency [14] | outcome [15] | Potency [16] | Potency [17] | outcome [18] | Potency [19] | outcome [20]

COc1cc2c(cc1OC)[C@@H]1CC(=O)[C@@H](CC(C)C)CN1CC2
inactive: Potency [1] | Potency [2] | outcome [3] | max response [4] -11.9% | outcome [5] | outcome [6] | outcome [7] | outcome [8] | Potency [9] | Potency [10] | Potency [11] | outcome [12] | Potency [13] | Potency [14] | outcome [15] | Potency [16] | Potency [17] | outcome [18] | Potency [19] | outcome [20]

CCOC(=O)/C=C/c1ccccc1
inactive: Potency [1] | Potency [2] | outcome [3] | max response [4] -4.48% | outcome [5] | outcome [6] | outcome [7] | outcome [8] | Potency [9] | Potency [10] | Potency [11] | outcome [12] | Potency [13] | Potency [14] | outcome [15] | Potency [16] | Potency [17] | outcome [18] | Potency [19] | outcome [20]

CCCCCCOC(=O)CC
inactive: Potency [1] | Potency [2] | outcome [3] | max response [4] 2.45% | outcome [5] | outcome [6] | outcome [7] | outcome [8] | Potency [9] | Potency [10] | Potency [11] | outcome [12] | Potency [13] | Potency [14] | outcome [15] | Potency [16] | Potency [17] | outcome [18] | Potency [19] | outcome [20]

C=C(C)C(=O)OCCNC(C)(C)C
inactive: Potency [1] | Potency [2] | outcome [3] | max response [4] 0.848% | outcome [5] | outcome [6] | outcome [7] | outcome [8] | Potency [9] | Potency [10] | Potency [11] | outcome [12] | Potency [13] | Potency [14] | outcome [15] | Potency [16] | Potency [17] | outcome [18] | Potency [19] | outcome [20]

CCC(C=O)CC
inactive: Potency [1] | Potency [2] | outcome [3] | max response [4] -5.72% | outcome [5] | outcome [6] | outcome [7] | outcome [8] | Potency [9] | Potency [10] | Potency [11] | outcome [12] | Potency [13] | Potency [14] | outcome [15] | Potency [16] | Potency [17] | outcome [18] | Potency [19] | outcome [20]

CC(=O)Nc1ccc(S(=O)(=O)Nc2ccc([N+](=O)[O-])cc2)cc1
inactive: Potency [1] | Potency [2] | outcome [3] | max response [4] -8.9% | outcome [5] | outcome [6] | outcome [7] | outcome [8] | Potency [9] | Potency [10] | Potency [11] | outcome [12] | Potency [13] | Potency [14] | outcome [15] | Potency [16] | Potency [17] | outcome [18] | Potency [19] | outcome [20]

OCCN(CCO)c1cccc(Cl)c1
inactive: Potency [1] | Potency [2] | outcome [3] | max response [4] 0.212% | outcome [5] | outcome [6] | outcome [7] | outcome [8] | Potency [9] | Potency [10] | Potency [11] | outcome [12] | Potency [13] | Potency [14] | outcome [15] | Potency [16] | Potency [17] | outcome [18] | Potency [19] | outcome [20]

CC(C)NCC(O)COc1ccc(COCCOC(C)C)cc1 (stereo not given)
inactive: Potency [1] | Potency [2] | outcome [3] | max response [4] 3.86% | outcome [5] | outcome [6] | outcome [7] | outcome [8] | Potency [9] | Potency [10] | Potency [11] | outcome [12] | Potency [13] | Potency [14] | outcome [15] | Potency [16] | Potency [17] | outcome [18] | Potency [19] | outcome [20]
